# An excerpt weighted towards active compounds, which were near 2.8% of everything screened.
# PolyA inh – inhibitors of polyadenylation in S. cerevisiae. S. cerevisiae SKY197-pL101 polyadenylation reporter, beta-gal luminescence; efflux-impaired pdr1/pdr3 knockout yeast; score 100 = 6 SD above DMSO. activity score, % at 12 µM. hit rate 0.02% among 300,000. AID 1875;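 active = lowest replicate activity score at least 50, where 100 means six control SD above control mean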;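 note: yeast exposed to compound for 9 h at 30 °C; higher score means more reporter readthrough which indicates perturbed polyadenylation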
# AHR act – activates the human aryl hydrocarbon receptor; AHR-responsive luciferase reporter cells, luminescence; activation, % at 5 µM; hit rate 2.5% among 320,000; AID 2796; in the data active = activation above about 47%;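 note: 0% = vehicle wells and 100% = reference agonist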
# Target sequence (P35869 whole entry, looked up): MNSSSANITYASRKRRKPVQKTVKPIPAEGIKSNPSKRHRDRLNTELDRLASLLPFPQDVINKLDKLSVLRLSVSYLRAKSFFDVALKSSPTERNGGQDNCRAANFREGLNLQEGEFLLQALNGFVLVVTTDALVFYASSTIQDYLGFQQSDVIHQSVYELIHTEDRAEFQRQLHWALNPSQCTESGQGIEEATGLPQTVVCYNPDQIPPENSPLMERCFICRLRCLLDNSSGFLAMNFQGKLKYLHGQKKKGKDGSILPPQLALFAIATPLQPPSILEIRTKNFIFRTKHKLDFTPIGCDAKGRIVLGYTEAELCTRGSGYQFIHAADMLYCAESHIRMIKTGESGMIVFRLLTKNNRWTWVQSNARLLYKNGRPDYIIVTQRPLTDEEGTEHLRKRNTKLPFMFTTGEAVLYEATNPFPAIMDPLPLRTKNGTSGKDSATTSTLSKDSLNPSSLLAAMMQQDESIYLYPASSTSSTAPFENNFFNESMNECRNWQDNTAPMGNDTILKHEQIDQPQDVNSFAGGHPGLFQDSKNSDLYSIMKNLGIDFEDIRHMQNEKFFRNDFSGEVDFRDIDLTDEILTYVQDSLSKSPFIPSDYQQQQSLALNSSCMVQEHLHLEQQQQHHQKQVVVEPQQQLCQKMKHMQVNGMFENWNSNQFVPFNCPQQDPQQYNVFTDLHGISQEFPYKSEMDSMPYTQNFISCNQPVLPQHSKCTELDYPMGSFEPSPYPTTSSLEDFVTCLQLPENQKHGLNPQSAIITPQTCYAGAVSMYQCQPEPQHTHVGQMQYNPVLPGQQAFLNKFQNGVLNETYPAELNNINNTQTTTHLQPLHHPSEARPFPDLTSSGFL
# HIF activator – HIF pathway transcriptional activation; hit rate 0.32% among 300,000; AID 1910; U2OS HRE-luciferase reporter, luminescence; normalized: DMSO 0%, desferrioxamine 100%; activation, % at 7.5 µM (by protocol);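 active = mean activation of at least 10% of the iron chelator positive control signal, with at least half of replicates also reaching 10%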
# Platelet DG rel – platelet dense granule release activity. human platelet-rich plasma, SFLLRN dense granule ATP release, luminescence. inhibition, %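 (compounds screened at 7.5 µM in platelet-rich plasma)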. hit rate 0.22% among 300,000;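 active = mean replicate score, as percent of positive control, at or above 50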
# pCIP destab – lowers stability of the mouse p/CIP coactivator protein; AID 1984; hit rate 0.01% among 290,000; F442A p/CIP-EGFP cells, EGFP fluorescence, 16 h; decrease of EGFP signal, % at 10 µM; Q05BA5;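 active = EGFP signal decrease of at least 30% at 10 µM or well 3 SD below plate mean, unless failing retest; inactive = the rest, including hits failing retest or dose response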
# * marks the source's active call; other numbers are inactive results; ? = inconclusive; . = no result given.
SMILES,PolyA inh,AHR act,HIF activator,Platelet DG rel,pCIP destab
CCOC(=O)C1CCN(S(=O)(=O)c2c[nH]c(=O)[nH]c2=O)CC1,?,-1,-1,-4,.
O=C(N/N=C\c1cc(Br)ccc1O)c1ccc(S(=O)(=O)N2CCCCC2)cc1,-4,15,37*,2,3
CC(=O)Nc1sc(N/N=C/c2ccc(O)cc2)nc1-c1ccc(C)cc1,-2,8,1,4,2
Cc1cccc(N2CCc3c2nc2ccc(Br)cc2c3N)c1,-11,108*,0,-3,-5
COc1ccc(-c2cc(=O)c3ccccc3[nH]2)cc1,28,38,-1,-9,-4
O=C1c2cccc3cccc(c23)C(=O)N1CCCN(C(=O)c1cccs1)c1cccc(F)c1,8,51*,0,0,7
COc1ccc(C)cc1NC(=O)C(OC(=O)c1ccc([N+](=O)[O-])o1)c1ccccc1 (centres undefined),-11,47*,0,-2,0
Cc1ccccc1NC(=O)CC1C(=O)Nc2ccccc2N1CC(=O)N(C)C1CCS(=O)(=O)C1 (centres undefined),.,60*,.,.,.
COc1ccc(-c2sc3cc4c(cc3c2C#Cc2ccc(N)cc2)OCO4)cc1,.,31,.,.,.
O=C1Nc2ccccc2O/C1=C\c1ccccc1Br,10,53*,0,-5,-14
Cc1occc1C(=O)O/N=C(\N)c1ccccc1,-11,7,0,72*,7
CC(=O)Oc1ccc(-c2ccc(C(=O)NCCc3ccc(S(N)(=O)=O)cc3)cc2)cc1,15,-1,0,0,-3
O=C(Nc1ccccc1C(=O)Nc1ccccc1)c1ccco1,2,76*,0,5,-7
S=C(Nc1ccc(Cl)cc1)Nc1cccc2cnccc12,7,41,1,13,-1
N#C/C(=C\c1cccc2ccccc12)c1nn(-c2ccccc2)c(N)c1C#N,-3,56*,1,1,.
CC(C)Sc1nc2sc(-c3ccccc3)cc2c(=O)n1N,.,2,.,.,-10
CC(=O)OCCCNc1cc(Sc2ccc(C)cc2)c2nonc2c1[N+](=O)[O-],2,-1,9.9*,14,4
COc1ccc(N(CC(=O)Nc2ccc3c(c2)OCO3)S(=O)(=O)c2ccccc2)c(OC)c1,4,63*,-1,-2,7
COc1ccccc1NC(=O)c1sc2ncn(CC(=O)N3CCC(C)CC3)c(=O)c2c1C,-10,15,0,13,-9
COc1c2c(nc3occc13)C(CC=C(C)C)(OC)C(OC(C)=O)CC2 (centres undefined),-4,73*,-16,2,-19
O=C(Nc1c(F)cccc1F)c1ccc(-n2cncn2)nc1,15,-2,0,13,-6
O=C(C[C@H]1C/C=C\CCC(=O)OC[C@H]2CCCN2C1=O)NCCO,.,0,.,.,.
Cc1ccc(C(=O)O/N=C(\N)c2ccc(Br)cc2)cc1C,-5,33,4,-3,-18
COc1ccccc1-n1c(CNC(=O)c2ccc(S(=O)(=O)N3CCCCC3)cc2)n[nH]c1=S,10,3,0,12,-5
c1cncc(-c2nc3c(ccc4ccccc43)[nH]2)c1,-9,127*,.,-4,-5
SMILES,PolyA inh,AHR act,HIF activator,Platelet DG rel,pCIP destab
COc1ccccc1CC1(C)NC(=O)N(CC(=O)Nc2cc(C)on2)C1=O (centres undefined),19,2,0,-7,-9
Cc1ccc(-n2nc3cc(C)c(N)cc3n2)cc1,-1,22,2,3,-32
CC(=O)Nc1nc(NCc2ccccc2Cl)n(-c2ccccc2)n1,-17,2,0,3,-7
O=C(O)C(=O)/C(=C\c1ccc(Cl)cc1)c1ccc2ccccc2n1,-10,65*,4,2,19
C/C(=N/NC(=O)c1cc(-c2ccccc2)nc2c(Cl)cccc12)c1cccnc1,-17,.,0,2,10
Cc1ccc(NC(=O)c2oc3ccccc3c2NC(=O)c2ccc3c(c2)OCO3)cc1,6,7,1,1,-5
Cc1ccccc1N=Nc1ccc(O)c2ncccc12,-21,3,38*,2,2
COc1ccccc1C(=O)Nc1cccc2nc(C)ccc12,-4,53*,-1,-3,-2
Cc1ccc(NC(=O)N2CCCC2C(=O)NCc2ccc(Cl)cc2)cc1 (centres undefined),-11,-1,0,1,-17
Cc1cccc(-n2c(=O)[nH]c3c(C(N)=O)nc(C(C)C)nc32)c1,7,53*,0,2,-9
O=C(Nc1cc(C(F)(F)F)ccc1Cl)c1ccncc1,4,-3,0,-14,16
O=Cc1c(-c2ccccc2)nc2ccccn12,-35,89*,0,-12,-9
Cc1cccc(C(=O)NC(=S)N2CCc3ccccc3C2)c1,-25,4,0,-5,-4
O=c1c2ccccc2nc(-c2ccco2)n1/N=C/c1ccco1,1,62*,0,3,-18
COc1ccccc1/C=C/C(=O)N1CCOCC1,1,30,-1,6,-10
CCC(=O)NC(c1ccc(C)cc1)c1ccc2cccnc2c1O (centres undefined),5,2,97*,-1,-2
CCN(CC)S(=O)(=O)c1ccc(N/N=C/c2ccc(O)cc2)nc1,-12,-1,0,0,-11
COC(=O)c1nc2cc3c(cc2c(C)c1C(=O)OC)OCO3,13,1,1,-18,-7
Cc1cc(C(=O)C(C)OC(=O)c2cnccn2)c(C)n1-c1ccccc1 (centres undefined),-3,4,-1,.,.
O=C(NCCNC(=O)c1ccccc1O)c1ccccc1O,24,0,0,11,2
CSc1nnc(C(C)(C)C)c(=O)n1/N=C/c1ccc(Cl)cc1,-1,-4,0,6,-2
O=C(NCCSc1ncc(-c2ccc(F)cc2)[nH]1)c1ccc2c(c1)OCO2,-11,26,0,-5,.
Cc1sc2nc(CSc3ccccc3)nc(N3CCC(C(N)=O)CC3)c2c1C,-8,0,-1,-36,-4
O=C(Nc1nc(-c2ccccn2)cs1)c1ccccc1-n1cnnn1,9,20,52*,-2,-3
CCCCCCC(=O)Nc1nc(C)c(-c2csc(Nc3ccc(Cl)cc3)n2)s1,-13,62*,-4,0,4
COc1ccc(N2CCN(C(CNS(=O)(=O)c3cc(F)ccc3F)c3cccnc3)CC2)cc1 (centres undefined),3,-2,0,-49,-13
O=C(Cc1ccc(Br)cc1)N1CCN(C(=O)c2ccccc2)CC1,.,0,.,.,.
O=C1C(=O)N(Cc2ccccc2)C(=O)N1CCN1C(=O)c2ccccc2C1=O,3,0,-1,8,-2

# Compound activity as filed in PubChem BioAssay.
